# “And” between values parts separate entries of the source, which are not always exact repeats. Equal entries are not always repeated. Results filed as inconclusive are left out. A call without a number means that no potency is given here. A number with no mark means an inactive call. The source made the active and inactive calls. Calls come from the whole dose curve; as a rule, active = well fitted inhibition curve with a large enough effect; inconclusive = small, poorly fitted or top-dose-only effect; inactive = flat fitted curve, though single readings scatter.
# Columns and labels:
# HEK293 = test: Cytotoxic Profiling of Annotated Libraries Using Quantitative High-Throughput Screening (AID 1296008); details: Five cell lines viability, CellTiter-Glo ATP luminescence, 48-72 h; max response: active compounds read low; note: potency is the fitted concentration of half-maximal effect
# Summary of the method: (§1)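 Cytotoxicity was measured as CellTiter-Glo ATP luminescence, read after 10 min at room temperature. Compound treatment of the cells lasted 48 or 72 hr at 37 degrees Celsius in a qHTS format.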
# HaCat [1] = test: as above; details: Five cell lines viability, CellTiter-Glo ATP luminescence, 48-72 h; max response: active compounds read low
# Summary of the method: as §1
# KB-3-1 = test: as above; details: Five cell lines viability, CellTiter-Glo ATP luminescence, 48-72 h; max response: active compounds read low
# Summary of the method: as §1
# NIH3T3 = test: as above; details: Five cell lines viability, CellTiter-Glo ATP luminescence, 48-72 h; max response: active compounds read low
# Summary of the method: as §1
# HACAT [2] = test: qHTS assay to identify novel small-molecules to repurpose for Merkel cell carcinoma treatment (AID 1296009); details: MCC and control cell lines, CellTiter-Glo viability, 72 h
# Summary of the method: (§2)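 After compound transfer in DMSO, plates were kept 72 hr at 37 degree celsius. Luminescent ATP signal from CellTiter-Glo served as viability measure, normalized against DMSO and no-cell controls.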
# HEK293T = test: as above; details: MCC and control cell lines, CellTiter-Glo viability, 72 h; series mostly up to 44.8 µM
# Summary of the method: as §2
# [3] = at 44.8 µM (top of the series) unless noted
# Note: nearly all actives have a fitted effect of over 60% in size.
SMILES,outcome (HEK293),outcome (HaCat [1]),max response (KB-3-1) [%],outcome (NIH3T3),outcome (HACAT [2]; [3]),Potency (HEK293T),Potency (HEK293),max response (NIH3T3),outcome (HACAT [2]; at 17.4 µM (top of the series)),outcome (HACAT [2]; at 44.8 µM (top of the series)),outcome (HEK293T),outcome (KB-3-1)
C[C@@H]1CC[C@]2(C(=O)O[C@@H]3O[C@H](CO)[C@@H](O)[C@H](O)[C@H]3O)CC[C@]3(C)C(=CCC4[C@@]5(C)C[C@@H](O)[C@H](O)C(C)(C)C5CC[C@]43C)C2[C@]1(C)O (stereo not given in full),inactive,inactive,0.448,inactive,inactive [at 17.4 µM],inactive,,,,,,
CC(C)(O)CNc1nc(Nc2ccnc(C(F)(F)F)c2)nc(-c2cccc(C(F)(F)F)n2)n1,,inactive,4.85,,,,14.8 µM (active),3.44% and -5.61%,inactive,inactive,,
C/C(=C/CO)CC[C@@H]1[C@@]2(C)CCC[C@](C)(C(=O)O)C2CC[C@@]1(C)O (stereo not given in full),inactive,inactive,3.08,,inactive,inactive,,-1.08%,,,,
C=C1CC[C@@H]2[C@](C)(CO[C@@H]3O[C@H](CO)[C@@H](O)[C@H](O)[C@H]3O)CCC[C@@]2(C)[C@@H]1CCC1=CCOC1=O,inactive,inactive,2.64,inactive,inactive [at 17.4 µM],inactive,,,,,,
CC1[C@@H](O)[C@@H](O)C2[C@]3(C)C(C[C@H]4OC(=O)[C@H](O)[C@]1(O)[C@@]24C)C(C)(O)C[C@H](O)[C@H]3O (stereo not given in full),inactive,inactive,4.32,inactive,inactive [at 17.4 µM],inactive,,,,,,
CC1OC(OC2C(C)OC(OC3C(OC(=O)/C=C/c4ccc(O)cc4)C(CO)OC(OC4(COC(=O)/C=C/c5ccc(O)cc5)OC(CO)C(O)C4O)C3OC3OCC(O)(CO)C3O)C(O)C2O)C(O)C(O)C1O (stereo not given),inactive,inactive,4.29,inactive,inactive [at 9.27 µM],,,,,,inactive [at 9.27 µM],
CC(C)(O)C1CCC2(C)C3C(O)C4C(C13)C42CO (stereo not given),inactive,inactive,9.17,,inactive,inactive,,0.322%,,,,
O=c1ccn(C2OC(CO)C(O)C2O)c(=O)[nH]1 (stereo not given),inactive,inactive,,,inactive,inactive,,1.59%,,,,inactive
CCOc1ccc(C(Nc2ccccn2)c2ccc3ccc(C)nc3c2O)cc1C (stereo not given),inactive,inactive,-0.87,,inactive,inactive,,-16.7%,,,,
CCc1c(CC(N)=O)c2cc(OCCCP(=O)(O)O)ccc2n1Cc1ccccc1,inactive,inactive,,,inactive,inactive,,-4.64%,,,,inactive
CC[C@H]1OC(=O)[C@H](C)[C@@H](OC2C[C@@](C)(OC)[C@@H](O)[C@H](C)O2)[C@H](C)[C@@H](OC2O[C@H](C)C[C@H](NC)[C@H]2O)[C@](C)(O)C[C@@H](C)CN(C)[C@H](C)[C@@H](O)[C@]1(C)O (stereo not given in full),inactive,inactive,-2.3,,inactive,inactive,,-0.0862%,,,,
CCCCN(CCCC)C(=O)CN1C[C@H](c2ccc3c(c2)OCO3)[C@@H](C(=O)O)[C@@H]1c1ccc(OC)cc1,inactive,inactive,,,inactive,inactive,,2.42% and 5%,,,,inactive
NCCCC[C@H](NC(=O)[C@@H]1Cc2ccccc2CN1C(=O)CCC(=O)c1ccccc1)C(=O)NCC(c1ccccc1)c1ccccc1,inactive,inactive,,,inactive,inactive,,3.99%,,,,inactive
CC1(C)CC[C@]2(C(=O)O)CC[C@]3(C)C(=CCC4[C@@]5(C)CCC(O[C@@H]6OC[C@H](O)[C@H](O)[C@H]6O[C@@H]6O[C@H](CO)[C@@H](O)[C@H](O)[C@H]6O)[C@@](C)(CO)C5CC[C@]43C)[C@@H]2C1 (stereo not given in full),inactive,inactive,4.54,,inactive [at 17.4 µM],inactive,,2.38%,,,,
C=CC(C)(C)O[C@@H]1O[C@H](CO[C@@H]2OC[C@](O)(CO)[C@H]2O)[C@@H](O)[C@H](O)[C@H]1O,inactive,inactive,,inactive,inactive,inactive,,,,,,inactive
CC(C)(O)c1ccc2c(c1)C(=O)CC1[C@](C)(CO)CCC[C@]21C (stereo not given in full),inactive,inactive,-6.05,,inactive,inactive,,-3.87%,,,,
CC/C=C\C[C@H]1C(=O)C=C[C@@H]1CCCCCCCC(=O)O,inactive,inactive,-3.68,inactive,inactive,inactive,,,,,,
Cc1[nH]cnc1C1CCN(c2nc3cccc4c3n2CCC4=O)CC1,inactive,inactive,2.43,inactive,inactive,inactive,,,,,,
CC(=O)OC[C@@]12[C@H](O)C[C@]3(C)C(=CCC4[C@@]5(C)CC[C@H](O[C@@H]6O[C@H](C(=O)O)[C@@H](O[C@@H]7O[C@H](CO)[C@@H](O)[C@H](O)[C@H]7O)[C@H](O)[C@H]6O[C@@H]6O[C@H](CO)[C@@H](O)[C@H](O)[C@H]6O)[C@](C)(CO)C5CC[C@]43C)[C@@H]1CC(C)(C)[C@@H](OC(C)=O)[C@@H]2O (stereo not given in full),inactive,inactive,6.14,,inactive [at 9.27 µM],,,0.485%,,,inactive [at 9.27 µM],
Cc1ncc([N+](=O)[O-])n1CC(O)CN1CCOCC1 (stereo not given),inactive,inactive,,inactive,inactive,inactive,,,,,,inactive
CC(C)c1ccc(CC(=O)N2CCC[C@@H](c3cccc(OC(C)(C)C(=O)O)c3)C2)cc1,inactive,inactive,,,inactive,inactive,,-2.06%,,,,inactive
CCC(CCO[C@@H]1O[C@H](CO[C@H]2OC[C@](O)(CO)[C@H]2O)[C@@H](O)[C@H](O)[C@H]1O)C(C)(C)O (stereo not given in full),inactive,inactive,,,inactive [at 17.4 µM],inactive,,1.97%,,,,inactive
CC1CC(O)CC(C)(C)C1(O)CCO (stereo not given),inactive,inactive,,,inactive [at 92 µM],inactive,,0.3%,,,,inactive
CC(C#N)C(C)O[C@@H]1O[C@H](CO)[C@@H](O)[C@H](O)[C@H]1O (stereo not given in full),inactive,inactive,,inactive,inactive,inactive,,,,,,inactive
O=C(O[C@H]1[C@@H]2C[C@@H]3OC[C@@](O)([C@H]2[C@H](O[C@@H]2O[C@H](CO)[C@@H](O)[C@H](O)[C@H]2O)O3)[C@@H]1O)c1ccccc1,inactive,inactive,,inactive,inactive [at 17.4 µM],inactive,,,,,,inactive

# From PubChem BioAssay (NCATS)
